# PubChem BioAssay AID2417 (National Center for Advancing Translational Sciences (NCATS), 2010)
# Among all 140,000 compounds or so, about 4,300 (3.1%) were called active. About 21% were inconclusive and are not listed. This excerpt belongs to a sample that is enriched for actives. Values without a mark were called inactive.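 The calls were made as follows: active = readout at or below -70, meaning at least 70% loss of cells showing the perinucleolar compartment, a nuclear body marking cancer cells; inconclusive = readout between -30 and a set limit; inactive = the rest.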
# Assay: High Content Assay for Compounds that inhibit the Assembly of the Perinucleolar Compartment;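 also: plate controls were DMSO wells for no effect and camptothecin positive control wells for full effect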
# Conditions: PC3M PTB-GFP, PNC prevalence imaging, 16 h; at 10 µM; stronger effect = lower value
# In short: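 Read-out is percentage of cells bearing a perinucleolar compartment, from automated 20x imaging of fixed, Hoechst-stained PC3M PTB-GFP cells. Cells were seeded 4 h, then exposed 16 h to compound (23 nl of library stock) in duplicate plates.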
row,SMILES,"activity change (PNC), negative = inhibition"
1,CCCC(=O)Nc1ccc(C(=O)N/N=C/c2ccc[nH]2)cc1,-29.4%
2,CN(C)S(=O)(=O)c1cc(NC(=O)CN2C(=O)NC3(CCCc4ccccc43)C2=O)ccc1Cl (centres undefined),71.5%
3,CCN(CC)S(=O)(=O)c1ccc2[nH]cc(C(=O)NCCc3ccccc3)c(=O)c2c1,-4.74%
4,O=C(NC(=S)Nc1ccc2oc(=O)ccc2c1)c1ccc(-c2cccc(Cl)c2Cl)o1,-8.36%
5,COCCn1c(=O)[nH]c2cc(C(=O)NCc3cccnc3)ccc2c1=O,-86.1% (active)
6,CC1CCN(C(=O)c2ccc(S(=O)(=O)Cc3cc(F)ccc3F)c([N+](=O)[O-])c2)CC1,25.9%
7,COCc1[nH]nc2c1C(C1C=CCCC1)C(C#N)=C(N)O2 (centres undefined),-107% (active)
8,N#C/C(=C/c1ccc(N2CCCCC2)o1)C(=O)NCCc1c[nH]c2ccccc12,-86.8% (active)
9,COC(=O)[C@@H]1CC[C@H](C)[C@@H](c2ccc(C)cc2)N1C(=O)c1ccc(/C=N/O[C@H](C)c2cn([C@@H]3COC[C@H]3O)nn2)cc1,39.9%
10,Cc1ccc(NC(=O)c2cccs2)cc1S(=O)(=O)N(C)C,22.8%
11,O=C(CCc1[nH]c2ccccc2c1Sc1ccccc1)N(CCO)CCO,85.7%
12,COCCCN(C(=O)Cn1ncc2c(=O)oc3ccc(C)cc3c21)C(C)c1ccncc1 (centres undefined),3.72%
13,O=C(NC1CCC(O)CC1)c1ccc(S(=O)(=O)NCc2ccco2)cc1 (centres undefined),-13.5%
14,C[C@@H](O)c1nc2ccccc2n1N,-14.7%
15,COC(=O)c1cc(C(=O)OC)cc(N2C(=O)CC(N3CCN(c4ccccc4)CC3)C2=O)c1 (centres undefined),-94.7% (active)
16,CCOC(=O)/C=C/C(=O)OCC(=O)NC(c1ccccc1)c1ccccc1,-28.2%
17,COc1ccc(CCNC(=O)c2ccco2)cc1,24.7%
18,CC1=C[C@H]2Cc3cc(C)cc(C)c3S(=O)(=O)[C@@H]2C=C1,28.1%
19,O=C(/C=C/c1cccs1)NCc1cccnc1,-0.603%
20,CC1(C)CC(=O)C(N=Nc2ccc(S(=O)(=O)N3CCCCCC3)cc2)=C(O)C1,24.1%
21,c1n[nH]c(NCc2ccc3c(c2)OCO3)n1,-81.5% (active)
22,Cn1nnnc1SCC(=O)Nc1ccccc1C(=O)NC1CC1,-17.1%
23,CC(OC(=O)CNS(=O)(=O)/C=C/c1ccccc1)C(=O)Nc1ccc(S(=O)(=O)N2CCCC2)cc1 (centres undefined),64.4%
24,O=C(NCc1cccs1)C(=O)NCC1OCCCN1S(=O)(=O)c1ccc(F)cc1 (centres undefined),17.8%
25,Cc1ccc2c(c1)C1CN(C)CCC1N2C(=O)c1ccccc1NS(=O)(=O)c1ccc(F)cc1C (centres undefined),-99.6% (active)
26,CCc1ccc(NC2Nc3cc(C)nn3S2)cc1 (centres undefined),66.7%
27,O=C1C2C3C=CC(C4CC34)C2C(=O)N1c1nccs1 (centres undefined),23.7%
28,CCc1nc(N2CCN(c3nc(C)cc(C)n3)CC2)c2oc3ccccc3c2n1,-21.5%
29,COCCCn1c2nc3ccccc3nc2c2c(=O)n(Cc3ccc(Cl)cc3)c(C)nc21,39.8%
